Screening results: PubChem BioAssay, University of Kansas High Throughput Screening Laboratory
mHTT-CaM PPI inh – mHTT-calmodulin interaction abrogation; AlphaScreen His-mHTT/GST-CaM binding, luminescence; inhibition, % at 15 µM; 190,000 tested, 3.6% active;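 note: 0% = both proteins with DMSO and 100% = one protein alone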
Pf apPOL block – Pf-apPOL DNA polymerase inhibition. Recombinant Pf-apPOL, molecular beacon fluorescence, 1.5 h. inhibition, % at 10 µM. 210,000 tested, 0.25% active. AID 1794808
Starred values were filed as active, the others as inactive; . = not tested or not shown. This is one part of a sample in which hits are shown more often than they occur. Cut-off read from the data, not from the text of the source: active = inhibition above about 50%; inactive = the rest.

SMILES | mHTT-CaM PPI inh | Pf apPOL block
COc1ccc(-c2nnc(-c3cccc([N+](=O)[O-])c3)o2)cc1 | -13 | 6
CC(=O)NC1=NN(C(C)=O)C(c2ccc(OCc3ccccc3)cc2)S1 (stereo not given) | 68* | -3
O=C(NC1CC1)C1CN(C(=O)Nc2ccc(F)cc2F)CC12CCOCC2 (stereo not given) | 1 | -1
Cc1nc(C)c(-c2nnc(NC(=O)CCOc3ccccc3)o2)s1 | 64* | -3
Cc1noc(CNC(=O)Cc2noc3ccccc23)n1 | -18 | -4
Cc1cc(N2CCC(C(=O)N3CCN(Cc4ccccc4)CC3)C2=O)ccc1Cl (stereo not given) | 34 | -3
O=c1[nH]c2ccc(Br)cc2c(-c2ccccc2)c1NS(=O)(=O)c1ccccc1 | 98* | 21
O=C(CSCc1ccccc1)Nc1cccc(-c2cn3cccnc3n2)c1 | 52* | -6
CN(C1CCCCC1)S(=O)(=O)c1ccc(C(=O)Nc2nc(-c3ccccn3)cs2)cc1 | 99* | -7
COc1cc(COCC2CCN(C(=O)C34CC5CC(CC(C5)C3)C4)CC2)cc(OC)c1 | -9 | -8
COc1ccccc1NC(=O)c1ccc(CSc2ccccc2)cc1 | -37 | 0
Cc1cc(C)nc(-n2nc(C)c3c2NC(=O)CC3c2ccc3ccccc3c2)n1 (stereo not given) | 70* | -1
COCCCNC(=O)c1cnn2c(C)c(Cc3ccccc3C)c(C)nc12 | 42 | -8
N#C/C(=C\c1ccc(F)cc1)c1nc(-c2ccc(Cl)cc2)cs1 | -12 | 1
CCOc1ccc(S(=O)(=O)N=C2C=C(Nc3ccc(OC)cc3)C(=O)c3ccccc32)cc1 | 89* | 0
COc1ccccc1C(=O)NCCN1CCOCC1 | -5 | -1
Cc1cc(C)nc(N=C(N)Nc2ccc(N=Nc3ccccc3)cc2)n1 | 16 | -6
O=C(Nc1ccc(NC(=O)c2cccc([N+](=O)[O-])c2)cc1)c1cccc(Br)c1 | 1 | -2
COc1ccc(C2=N/C(=C\c3ccc(F)cc3)C(=O)O2)cc1Br | -6 | -5
COc1ccc(C2Nc3ccccc3-c3nnc(SC)nc3O2)c(OC)c1OC (stereo not given) | 3 | -9
COc1ccc(NC(=O)CN(c2cccc([N+](=O)[O-])c2)S(C)(=O)=O)cc1Cl | 12 | 65*
COc1cccc(N2CCN(S(=O)(=O)c3ccc4[nH]c5c(c4c3)CCCC5)CC2)c1 | 55* | -4
O=C(O)C1CCN(c2nc(-c3cccc([N+](=O)[O-])c3)cs2)CC1 | 8 | -3
COCCC1CCN(C(=O)c2cnccn2)CC1 | -8 | -2
CC(/C=C/CC(=O)O)c1ccccc1 (stereo not given) | 0 | 3
SMILES | mHTT-CaM PPI inh | Pf apPOL block
O=C(O)c1cc2ncccn2n1 | -1 | 52*
CCNC(=O)Nc1cccnc1N(C)C | -1 | 2
O=c1cc(-c2cccs2)sc2nc(-c3ccco3)nn12 | -3 | .
CC(C)(C)c1ccc(C(=O)N2N=C(c3ccc([N+](=O)[O-])cc3)CC2(O)C(F)(F)F)cc1 (stereo not given) | 41 | 1
CC(=O)Nc1nc2ccc(Br)cc2s1 | -3 | 0
COc1ccccc1N1CCN(CC(O)COc2ccc(Cl)c(C)c2)CC1 (stereo not given) | 99* | 2
CC(C)CCNC(=O)C1CCCN(c2ncc(-c3ccc(F)cc3)cn2)C1 (stereo not given) | -4 | -4
Cc1ccccc1NC(=O)c1ccc(F)c(S(=O)(=O)N2CCCC(C(N)=O)C2)c1 (stereo not given) | 4 | -6
COc1cc(CN2CCN(Cc3cccc(OC)c3OC)CC2)c([N+](=O)[O-])cc1OC | 4 | 0
O=C1N(c2cccc(F)c2)c2ncccc2S(=O)(=O)N1Cc1ccc(F)cc1 | 0 | 10
COC(=O)c1n[nH]nc1[N+](=O)[O-] | -1 | .
NCCN1C(=O)S/C(=C\c2ccc(F)c(Oc3ccccc3)c2)C1=O | 71* | -14
COCCCNC(=O)C1CCN(Cc2cc3ccccc3n2Cc2ccccc2)CC1 | 93* | 3
Cc1cc(-c2ccccc2)n(-c2c(F)c(F)c(CO)c(F)c2F)n1 | 2 | -4
O=C(Nc1c2c(nn1-c1ccc(F)cc1)CS(=O)C2)c1ccco1 (stereo not given) | 3 | -4
Cc1ccc(OCC(=O)Nc2ccc(Cl)c(-c3nc4ncccc4o3)c2)cc1 | 22 | -2
O=C(OCc1cn([C@H]2CN(Cc3cccs3)[C@@H](c3ccc(Cl)cc3)C[C@@H]2O)nn1)c1ccccc1 | 100* | -6
Cc1nc(O)c(C(c2cccc([N+](=O)[O-])c2)c2c(O)nc(C)[nH]c2=O)c(=O)[nH]1 | 3 | 2
O=C(C1c2ccccc2CCN1C(=O)C1CC1)N1CCN(c2ccc(F)cc2)CC1 (stereo not given) | 55* | -2
Cc1cccc(-n2c(C)nc3cc(C(=O)NCCc4ccccc4)ccc32)c1 | 13 | 27
NC(=NO)c1ccc(Oc2ccc(F)cc2F)c([N+](=O)[O-])c1 | . | -7
Cc1cc(=O)[nH]c(-n2nc(C3CC3)cc2NC(=O)C2(c3ccc(Cl)cc3)CCCC2)n1 | 57* | -71
CCCNC(=O)N1CCC(c2nc3cccnc3n2CCC)C1 (stereo not given) | 12 | -6
CCOc1ccccc1NC(=O)CCN1CCN(C2c3ccccc3-c3ccccc32)CC1 | 57* | 0
CC(C)CN1CCn2cc(C(=O)N3CCN(c4ccccc4Cl)CC3)nc2C1 | 46 | -4
SMILES | mHTT-CaM PPI inh | Pf apPOL block
COc1ccc(C(/C=C2\N(C)c3ccccc3C2(C)C)C[N+](=O)[O-])cc1 (stereo not given) | 50 | 0
CC(C)C[C@@H](COCc1ccc(C(F)(F)F)cc1)N1CCN(C(=O)c2ccc(C(F)(F)F)cc2)CCC1=O | 93* | -4
O=C(Nc1cccc(-c2nc3ncccc3o2)c1)c1cccc(Cl)c1Cl | 20 | -8
CCn1cc2c3c(cccc31)CN(C(=O)NCc1cccc(OC)c1)CC2 | 6 | 5
O=C(NCCc1ccccc1)c1nnc(N2CCCC2)c2ccccc12 | -5 | -2
Nc1ccc2nc(-c3ccccc3Br)[nH]c2c1 | 57* | 8
C=CCc1cc(/C=C2/C(=O)N(c3ccccc3)N=C2C)cc(OCC)c1O | 49 | 8
CN1CCN(C(=O)C2CCN(c3ccc(Br)cc3F)C2=O)CC1 (stereo not given) | -2 | -4
COC(=O)c1cccc(NC(=O)c2c[nH]c3ncccc23)c1 | 18 | 14
COc1ccccc1NC(=O)c1ccncc1 | -4 | -5
Nc1cc(N)nc(SCC(=O)NCc2ccccc2)n1 | 4 | -3
CCOCC(=O)N1CCC(O)(c2ccccc2)C(N2CCCC2)C1 (stereo not given) | 8 | 3
COc1cc(C(CCN2CCOCC2)c2c(OC)cc(OC)c3c(-c4ccccc4)cc(=O)oc23)cc(OC)c1OC (stereo not given) | 75* | -22
Cc1nnc2cc(N3CCN(Cc4csc5c4CCCC5)CC3)cnn12 | 28 | 3
Oc1ccc(N=Nc2ccccc2)c(O)c1 | . | 36
Cc1ccc(Cl)cc1-c1ccc(/C=C/[N+](=O)[O-])o1 | 77* | 0
Cc1ccc(Cl)cc1N1CCN(C(=O)C2Oc3ccccc3NC2=O)CC1 (stereo not given) | 81* | 0
Cc1cc(C)c(-n2c(O)c(C=C3C=Nc4ccccc43)c(=O)[nH]c2=O)c(C)c1 | 100* | 2
O=[N+]([O-])c1ccccc1/C=C/CN1CCN(c2ccc(F)cc2)CC1 | 24 | -22
